Laboratory results taken from PubChem BioAssay AID1851 (National Center for Advancing Translational Sciences (NCATS), 2009).
In all, about 16,000 compounds went through this assay and about 5,800 (36%) were called active. Roughly 23% stayed inconclusive and do not appear here. Calls follow the shape of the dose curve; as a rule, active = well fitted curve in the direction sought with a large enough effect; inconclusive = small, poorly fitted or top-dose-only effect, or effect the other way; inactive = no such curve, though single readings can be large or run the other way. The list shows a part of the results.

Biological target: Cytochrome P450 2C19 (Homo sapiens) (UniProt P33261)
Assay: Cytochrome panel assay with activity outcomes
Settings: recombinant CYP, pro-luciferin dealkylation, luminescence, p450-cyp2c19; series mostly up to 57.1 µM; activity, negative = inhibition: at the top concentration
% is scaled to controls: 0 for no effect and ±100 for the full control effect.

Sequence of Cytochrome P450 2C19 (Homo sapiens) (P33261 whole entry, looked up): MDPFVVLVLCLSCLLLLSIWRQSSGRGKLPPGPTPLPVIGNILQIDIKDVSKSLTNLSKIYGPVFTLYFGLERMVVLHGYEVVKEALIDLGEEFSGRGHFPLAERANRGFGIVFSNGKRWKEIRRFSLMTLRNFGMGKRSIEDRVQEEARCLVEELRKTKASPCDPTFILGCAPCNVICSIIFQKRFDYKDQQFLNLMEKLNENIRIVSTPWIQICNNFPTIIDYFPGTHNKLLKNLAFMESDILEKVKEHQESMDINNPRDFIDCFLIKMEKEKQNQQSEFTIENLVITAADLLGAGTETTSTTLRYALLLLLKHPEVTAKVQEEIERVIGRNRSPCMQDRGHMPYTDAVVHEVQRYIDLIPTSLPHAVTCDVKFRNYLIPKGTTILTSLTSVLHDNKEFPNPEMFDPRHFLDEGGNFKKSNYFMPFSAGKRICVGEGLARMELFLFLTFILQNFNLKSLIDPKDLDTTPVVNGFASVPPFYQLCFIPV

activity, negative = inhibition, inactive:
O=C(O)c1c(Br)c(Br)c(Br)c(Br)c1C1c2ccc(O)cc2Oc2cc(O)ccc21 -94.3% [at 11.4 µM]
Nc1ccc(S(=O)(=O)Nc2ncccn2)cc1 25.6% [at 25.6 µM]
Cc1cc(NC(=O)C2=C(O)c3ccccc3S(=O)(=O)N2C)no1 -6.42% [at 25.6 µM]
O=C(c1ccco1)N1CCC2(CCN(Cc3ccccc3)CC2)CC1 -25.6%
CCC1CCCCN1CCn1c(=S)[nH]c2cc(OC)c(OC)cc2c1=O (centres undefined) 2.9%
COc1ccc(C2=NOC(C(=O)NCCN3CCOCC3)C2)cc1 (centres undefined) 23.8%
COc1ccc(-n2c(=O)c(-c3ccc(F)c(F)c3)nc3cncnc32)cc1 -25.4%
N#[N+]c1ccc(Nc2ccccc2)cc1 23.3% [at 11.4 µM]
COc1ccc(-n2c(=O)c(-c3ccc(F)cc3)nc3cncnc32)cc1 -4.36%
CCCNC(=O)OC[C@@H]1O[C@H](c2ccccc2)C=C[C@@H]1Oc1ccc(OC)cc1 -44.8% [at 11.4 µM]
CCC(C)NS(=O)(=O)c1ccc(NC(=O)CCC2CCCCC2)cc1 (centres undefined) -25%
NCCSCCC(=O)O 13.2% [at 11.4 µM]
COCCn1c(=O)c(-c2ccccc2)nc2cnc(OC)nc21 -40%
Cc1cc(C)c(S(=O)(=O)NNC(=O)C2CCN(Cc3ccccc3)CC2)c(C)c1 -18.9%
CC(C)(C)N1C(=O)[C@H]2[C@@H]3[C@H](O)C=CC(=O)[C@H]3CC[C@H]2C1=O 23.7% [at 11.4 µM]
C=C(C)C1Cc2nc(N)nc(C)c2C1 (centres undefined) -25.3%

AC50, active:
O=C1c2cccnc2C(=O)N1Cc1ccc(F)cc1 8.91 µM
CCOc1cc(C2CC(=O)c3c(ccc4ccccc34)N2)ccc1O (centres undefined) 5.01 µM
COc1ccccc1CNc1ccnc(-c2ccc3c(c2)OCO3)n1 3.16 µM
O=C(/C=C/Nc1ccccc1)c1ccc(Oc2ncccn2)cc1 15.8 µM
Cc1cccc(CN(C)CCc2ccccn2)c1 15.8 µM
O=C1C(Cl)=C(Nc2ccc(S(=O)(=O)Nc3ccccn3)cc2)C(=O)c2ccccc21 0.794 µM
COC(=O)[C@@]1(Cc2ccccc2)[C@H]2c3cc(C(=O)N4CCCC4)n(Cc4c(CO)[nH]cc(C)c4=O)c3C[C@H]2CN1C(=O)c1ccccc1 10 µM
O=C(Nc1ccc2oc(-c3ccccc3F)nc2c1)c1ccc2c(c1)OCCO2 3.98 µM
Cc1ccc(S(=O)(=O)Oc2ccc(C3C4=C(CCCC4=O)OC4=C3C(=O)CCC4)cc2)cc1 4.47 µM
N#Cc1c(-n2ccnc2)cccc1-n1ccnc1 2.24 µM
Nc1nonc1-n1nncc1-c1ccccc1 6.31 µM
O=S(=O)(c1ccccc1S(=O)(=O)N1CCCCC1)N1CCCCC1 22.4 µM
CCC(=O)n1nc(-c2ccc(OC)cc2)nc1N 10 µM
